KCNQ2 inh – rat KCNQ2 potassium channel inhibitors, primary screen, cell-based, CHO-K1, FluxOR thallium flux, B-score. B-score at 10 µM. 20 min; stronger effect = lower value. hit rate 1.1% among 310,000. Potassium voltage-gated channel subfamily KQT member 2 (Rattus norvegicus), O88943;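 active means fluorescence ratio B-score at most minus 3 library SDs, with starting brightness B-score within 2 library SDs, cut at about -5.5 in these data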
Target sequence (O88943 whole entry, looked up): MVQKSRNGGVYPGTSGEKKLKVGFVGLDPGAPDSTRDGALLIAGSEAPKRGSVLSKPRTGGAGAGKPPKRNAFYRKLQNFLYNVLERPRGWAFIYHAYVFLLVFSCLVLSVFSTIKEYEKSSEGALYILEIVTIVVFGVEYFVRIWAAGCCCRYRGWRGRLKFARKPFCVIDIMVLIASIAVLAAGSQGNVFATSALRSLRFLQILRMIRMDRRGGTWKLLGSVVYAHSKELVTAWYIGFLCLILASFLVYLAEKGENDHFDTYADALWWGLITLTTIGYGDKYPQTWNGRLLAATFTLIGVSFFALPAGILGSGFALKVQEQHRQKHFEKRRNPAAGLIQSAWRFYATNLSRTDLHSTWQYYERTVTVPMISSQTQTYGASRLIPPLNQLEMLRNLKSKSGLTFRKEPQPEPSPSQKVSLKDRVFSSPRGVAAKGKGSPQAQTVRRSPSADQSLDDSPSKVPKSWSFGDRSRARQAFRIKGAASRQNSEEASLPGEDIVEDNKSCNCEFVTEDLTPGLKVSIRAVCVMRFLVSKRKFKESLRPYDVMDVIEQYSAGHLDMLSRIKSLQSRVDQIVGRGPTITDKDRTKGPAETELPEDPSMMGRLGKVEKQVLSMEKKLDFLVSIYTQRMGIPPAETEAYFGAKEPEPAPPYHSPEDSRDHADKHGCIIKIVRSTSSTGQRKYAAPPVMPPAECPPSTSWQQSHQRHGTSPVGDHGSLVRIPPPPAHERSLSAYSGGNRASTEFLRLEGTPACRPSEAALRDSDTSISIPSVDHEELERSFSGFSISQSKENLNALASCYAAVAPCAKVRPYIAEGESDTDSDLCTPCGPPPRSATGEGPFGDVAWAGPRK
KCNQ2 pot – potentiators of rat KCNQ2 potassium channel | B-score at 10 µM | Potassium voltage-gated channel subfamily KQT member 2 (Rattus norvegicus), O88943 | CHO-K1 KCNQ2, FluxOR thallium flux fluorescence; stronger effect = higher value | hit rate 0.54% among 310,000;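 active means fluorescence ratio B-score at least 3 SD of library B-scores, with initial fluorescence B-score within 3 of them, cut at about 5.3 in these data; same plate scores as AID 2156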;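 further: B-score of peak minus minimum over baseline fluorescence ratio after K+ and Tl+ stimulus; positive B-score means potentiation of KCNQ2 with more thallium influx and brighter signal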
KCNQ2 inh conf – rat KCNQ2 potassium channel inhibitors, confirmation, cell-based, thallium flux; shares compounds with KCNQ2 inh; KCNQ2-expressing cells, inhibition; stronger effect = lower value; activity change, negative = inhibition, % at 10 µM; hit rate 57% among 1,000; AID 493025, 2011
KCNQ1 spec – human KCNQ1 channel inhibition, counter-screen for KCNQ2 inhibitor project, cell-based, FluxOR thallium flux | AID 493026, 2011 | KCNQ1-expressing cells, FluxOR thallium flux fluorescence; stronger effect = lower value | shares compounds with KCNQ2 inh | activity change, negative = inhibition, % at 10 µM | hit rate 15% among 1,000;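 active means activity change at least 3 SD of negative controls below their mean in both duplicate wells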;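 further: CHO cells stably transfected with KCNQ1 and depolarized by potassium stimulus; peak minus minimum fluorescence over baseline after thallium addition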
CHO parental ctr – thallium flux change in parental CHO cells, counter-screen for KCNQ2 inhibitor project; shares compounds with KCNQ2 inh; stronger effect = lower value; activity change, % at 10 µM; hit rate 14% among 1,000; AID 493029, 2011
KCNQ2 inh confirm – rat KCNQ2 channel inhibitors, confirmation, cell-based, automated patch clamp, single concentration; calls only at 10 µM; AID 588531, 2011; shares compounds with KCNQ2 inh; hit rate 49% among 550; KCNQ2-expressing cells, automated patch clamp current
Each line names hits and unclear results; the compound was inactive in the other large screens (follow-up assays come after a bar, where shown). The list is not random: actives were taken first. Their share in the collection is about 1.6%. Unless noted, how the calls were made is not given here.

O=C(Oc1ccc(C(=S)N2CCOCC2)cc1)c1ccccc1[N+](=O)[O-]	none (no result: KCNQ2 pot)
COc1ccc(/C=N/n2c(N)nc(-c3ccccc3)c2-c2ccccc2)cc1	KCNQ2 inh -7.02 | KCNQ2 inh conf inactive | KCNQ1 spec inactive | CHO parental ctr inactive
CCC(C)C(NS(=O)(=O)c1ccc(C)cc1)C(=O)O (stereo not given)	none
COc1cccc(NS(=O)(=O)CC23CCC(CC2=O)C3(C)C)c1 (stereo not given)	none (no result: KCNQ2 pot)
COc1ccccc1NC(=O)CN(Cc1ccco1)C(=O)c1ccc(Cl)nc1	none (no result: KCNQ2 pot)
COc1cccc(CNCc2ccc(OC)c3ccccc23)c1OC	none
Nc1nc(C2CCOCC2)cs1	none (no result: KCNQ2 pot)
CCN(CC)CCN1C(=O)c2oc3ccccc3c(=O)c2C1c1cccc(Br)c1 (stereo not given)	none
COc1ccc2oc(C(=O)OCC(=O)c3ccc4c(c3)OCCO4)c(C)c2c1	none (no result: KCNQ2 pot)
COc1ccccc1-c1noc2ncnc(Nc3cccc(C)c3C)c12	none
COc1ccccc1N1CCN(C2CCCN(C(=O)c3ccnc4ccc(C)cc34)C2)CC1 (stereo not given)	none (no result: KCNQ2 pot)
Cc1ccc(C2c3[nH]c4ccccc4c3C[C@H]3C(=O)N(c4ccccc4C(=O)NCCCN4CCOCC4)C(=O)N23)cc1 (stereo not given in full)	none (no result: KCNQ2 pot)
CC(=O)C(Cc1ccccc1)NC(=O)CN(C)Cc1ccccc1Cl (stereo not given)	KCNQ2 inh -8.49 | KCNQ2 inh conf inactive | KCNQ1 spec inactive | CHO parental ctr inactive
COc1ccccc1CNC(=O)COC(=O)C1CCN(c2ccc(C(F)(F)F)cn2)CC1	KCNQ2 inh -6.8 | KCNQ2 inh conf inactive | KCNQ1 spec inactive | CHO parental ctr inactive
CCCOc1cccc(-c2cc(C(=O)NN)c3ccccc3n2)c1	none
COc1cccc(N2CCN(C(=O)c3cccc(N4C(=O)NC5CC4(C)Oc4c(OC)cccc45)c3)CC2)c1 (stereo not given)	none
O=C(COC(=O)c1cc(-c2ccco2)nc2ccccc12)NCc1ccccc1	KCNQ2 inh -6.9 | KCNQ2 inh conf inactive | KCNQ1 spec inactive | CHO parental ctr inactive
CCn1c(=O)c(C(=O)NCc2ccccc2Cl)c(O)c2ccccc21	KCNQ2 inh -8.4 | KCNQ2 inh conf -36% | KCNQ1 spec -37% | CHO parental ctr -23% | KCNQ2 inh confirm inactive
CCc1cc(/C(Cc2csc(C)n2)=N/O)c(O)cc1O	KCNQ2 inh -7.65 | KCNQ2 inh conf -37.5% | KCNQ1 spec -34.5% | CHO parental ctr -28.5% | KCNQ2 inh confirm active
C=CCC1(CC=C)CCCN1C(=O)c1cc(COc2cccc(C(F)(F)F)c2)on1	KCNQ2 inh -9.47 | KCNQ2 inh conf -34.0% | KCNQ1 spec -30.5% | CHO parental ctr -28.5% | KCNQ2 inh confirm active
Cc1sc(NC(=O)c2ccco2)c(C(=O)c2ccc(Cl)cc2)c1C	none (no result: KCNQ2 pot)
Cc1ccccc1NC(=O)c1ccccc1N(C)S(=O)(=O)c1ccccc1	KCNQ2 inh -7.6 | KCNQ2 inh conf -20% | KCNQ1 spec inactive | CHO parental ctr inactive | KCNQ2 inh confirm active
Cc1ccccc1N(CC(=O)NC1CCCCC1)C(=O)CNC(=O)c1cccs1	none
O=C(CSc1ccc(Cl)cc1)N1CCN(c2c(Cl)cccc2[N+](=O)[O-])CC1	KCNQ2 inh -8.2 | KCNQ2 inh conf inactive | KCNQ1 spec inactive | CHO parental ctr inactive
COc1ccc(C2NC(=O)NC(C)=C2[N+](=O)[O-])cc1 (stereo not given)	none
Cc1ccccc1C(=O)Nc1ccnn1C1CCN(Cc2cnn(C)c2)CC1	none
COc1ccc(C)cc1NC(=O)C(Sc1nnnn1C)c1ccccc1 (stereo not given)	none (no result: KCNQ2 pot)
Cc1ccc(S(=O)(=O)n2ccc(=O)[nH]2)cc1	none
N#C/C(=C\c1ccccc1[N+](=O)[O-])C(=O)NC1CCCCC1	KCNQ2 inh -6.86 | KCNQ2 inh conf -34.0% | KCNQ1 spec inactive | CHO parental ctr inactive | KCNQ2 inh confirm active
O=[N+]([O-])c1ccc(S(=O)(=O)N2CCSC2c2ccco2)cc1 (stereo not given)	none (no result: KCNQ2 pot)
Cc1ccc(C)n1-n1c(C)nc2sc3c(c2c1=O)CCCCC3	none (no result: KCNQ2 pot)
O=C(c1cccc(NS(=O)(=O)c2cccc(C(F)(F)F)c2)c1)N1CCOCC1	none (no result: KCNQ2 pot)
CCOC(=O)c1n[nH]c2ccccc12	none

Source: PubChem
